Assay [1] is described as follows: anti-His antibody binders, primary screen, artefact control for SMM control protein annotation, biochemical, small-molecule microarray, 635 nm fluorescence (AID 1128).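 Further: score merges feature fluorescence with signal-to-noise for each printed compound spot.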 The conditions noted are these: anti-His Alexa647 antibody binding, higher = more signal.
Assay [2] deals with Human papillomavirus type 1a E7 protein (residues 1-88). Description: HPV1a E7 small-molecule binders, primary screen, biochemical, small-molecule microarray, residues 1-88, 635 nm (AID 1129). As to conditions: small-molecule microarray binding, fluorescence 635 nm; higher = more signal.
In assay [3] the target is Focal adhesion kinase 1 (Homo sapiens) (UniProt Q05397). In words: small-molecule microarray binders of FAK, primary screen, biochemical, 635/667 nm fluorescence, BSA, DTT (AID 1130).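 Further: composite of spot emission at 667 nm and signal to noise over triplicate slides.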 As to conditions: PTK2 binding, 635 nm fluorescence, higher = more signal.
Assay [4] has as its system Fibrinogen (Alexa647-labelled). Description: fibrinogen binders on compound microarrays, profiling panel, artefact control for SMM control-protein annotation, biochemical, small-molecule microarray, 635/667 nm fluorescence (AID 1131).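 Further: z-score merges 667 nm fluorescence with per-spot signal-to-noise over triplicate slides.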 As to conditions: fibrinogen-A647 binding fluorescence, higher = more signal.
Assay [5] has as its target Follistatin (Homo sapiens) (UniProt P19883). In words: follistatin binders on small-molecule microarrays, primary screen, biochemical, small-molecule microarray, 635/667 nm fluorescence (AID 1132). The conditions noted are these: FST binding, 635 nm fluorescence, higher = more signal.
In assay [6] the target is Fibroblast growth factor 2 (Homo sapiens) (UniProt P09038). Description: FGF2 binders on small-molecule microarrays, primary screen, biochemical, small-molecule microarray, 635/667 nm fluorescence (AID 1133). The conditions noted are these: small-molecule microarray binding, FGF2, fluorescence 635/667; higher = more signal.
Assay [7] can be described thus: mitochondrial membrane potential change in A549 cells, profiling panel, cell-based, JC-1 fluorescence, basal, 24 h, 100 nL (AID 1138).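 Further: A549 lung adenocarcinoma cells under basal conditions with no added stimulus; test concentration not given here.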 The conditions noted are these: higher = more signal.
The test system of assay [8] is Lefty1. Description: Lefty1 binders on small-molecule microarrays, primary screen, biochemical, small-molecule microarray, 635/667 nm fluorescence (AID 1139). As to conditions: small-molecule microarray binding, fluorescence 635/667; higher = more signal.
In assay [9] the test system is wheat germ agglutinin (Triticum aestivum), Alexa647-labelled. In words: wheat germ agglutinin binders on compound microarrays, profiling panel, artefact control for SMM control-protein annotation, biochemical, small-molecule microarray, 635/667 nm fluorescence (AID 1140).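 Further: score merges 667 nm feature emission with signal to noise over triplicate slides.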 As to conditions: WGA-A647 binding, 635 nm fluorescence, higher = more signal.
Assay [10] addresses Luciferin 4-monooxygenase (Photinus pyralis) (UniProt P08659). Description: firefly luciferase enzyme inhibitors, primary screen, biochemical, luminescence, purified enzyme, 2006 set (AID 1141).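 Further: cell-free assay with purified firefly luciferase at 100 ng per well in PBS; test concentration not given here.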 The conditions noted are these: SteadyGlo luminescence, 30 min, higher = more signal, called active from +8 up or from −8 down.
Assay [11] has as its system Wnt5a (protein binding on small-molecule microarray). Description: Wnt5a binders on small-molecule microarray, primary screen, biophysical, 635/667 nm fluorescence (AID 1142).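 Further: fluorescence read at 667 nm with signal to noise per printed feature.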 The conditions noted are these: 635 nm fluorescence, higher = more signal.
Assay [12] can be described thus: cell viability in Huh7 cells, primary screen, cytotoxicity control for HCV replication inhibitor project, CellTiter-Glo luminescence, basal, 48 h (AID 1143).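 Further: Huh7 hepatoma cells carrying a hepatitis C replication reporter with no stimulus; test concentration not given here.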 As to conditions: Huh7 HCV replicon, higher = more signal, called active from +8 up or from −8 down. (In ATP-based viability assays light output follows the ATP content of the culture.)
A short description of assay [13]: P. aeruginosa biofilm formation inhibitors, primary screen, PAO1 strain, BacTiter-Glo luminescence, LB-PBS (AID 1144). The conditions noted are these: 12 h, higher = more signal.
The nature of assay [14]: CREB reporter modulators without forskolin, primary screen, cell-based, PC12, CRE-LacZ reporter, unstimulated (AID 1145). The conditions noted are these: no forskolin, luminescence, 4.5 h, higher = more signal, called active from +8 up or from −8 down.
Assay [15] in a line: CREB reporter modulators under forskolin, primary screen, cell-based, PC12, CRE-LacZ reporter, forskolin-stimulated (AID 1146).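 Further: PC12 cells with 6xCRE LacZ reporter stimulated by forskolin 10 µM; beta-galactosidase reporter signal reflecting CREB driven transcription.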 The conditions noted are these: luminescence, 4.5 h, higher = more signal, called active from +8 up or from −8 down.
In assay [16] the target is Streptavidin (Streptomyces avidinii) (UniProt P22629). In words: streptavidin binders on small-molecule microarray, primary screen, artefact control for SMM compound annotation, biophysical, 635/667 nm fluorescence (AID 1147).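 Further: signal reflects streptavidin binding to arrayed compounds as a control protein.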 The conditions noted are these: streptavidin binding, higher = more signal.
The nature of assay [17]: small-molecule binders of probe aInhba, primary screen, biochemical, small-molecule microarray, 635/667 nm fluorescence (AID 1148).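 Further: score merges 667nm spot fluorescence with signal-to-noise for antibody binding to printed compounds.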 The conditions noted are these: higher = more signal.
The target of assay [18] is Torsin-1A (Homo sapiens) (UniProt O14656). Description: torsin A binders from cell lysate, primary screen, small-molecule microarray, wild-type, 635/667 nm (AID 1149). The conditions noted are these: COS7 hTOR1A-WT lysate, 635 nm fluorescence, higher = more signal.
The target is the same in assay [19]. In words: small-molecule binders of mutant TOR1A in lysate, primary screen, cell lysate, small-molecule microarray, COS7 lysate, 635/667 nm fluorescence (AID 1150).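 Further: score pools 667 nm emission and signal to noise measuring lysate protein binding.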 As to conditions: COS7 hTOR1A mutant lysate, 635 nm fluorescence, higher = more signal.
Assay [20] has as its system Sonic hedgehog protein (Shh). In words: small-molecule binders of Shh protein, primary screen, biochemical, small-molecule microarray, 635/667 nm fluorescence (AID 1151).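 Further: Shh protein binding to compounds spotted on small-molecule microarray slides; score combines spot fluorescence intensity with signal-to-noise across triplicate slides.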 The conditions noted are these: small-molecule microarray binding, 635 nm fluorescence; higher = more signal.

SMILES strings stand for the structures. The source made the active and inactive calls. Unless noted, how the calls were made is not given here.

Sequence of Torsin-1A (Homo sapiens) (O14656 whole entry, looked up): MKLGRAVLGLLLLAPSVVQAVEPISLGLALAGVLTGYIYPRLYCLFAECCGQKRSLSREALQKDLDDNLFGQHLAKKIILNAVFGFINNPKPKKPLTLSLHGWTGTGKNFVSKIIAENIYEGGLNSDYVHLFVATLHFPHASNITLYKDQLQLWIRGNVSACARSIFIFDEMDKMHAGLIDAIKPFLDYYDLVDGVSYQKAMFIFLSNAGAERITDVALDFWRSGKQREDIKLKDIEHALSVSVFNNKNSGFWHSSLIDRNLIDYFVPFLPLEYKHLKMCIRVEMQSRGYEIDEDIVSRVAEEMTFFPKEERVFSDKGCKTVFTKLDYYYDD
Sequence of Follistatin (Homo sapiens) (P19883 whole entry, looked up): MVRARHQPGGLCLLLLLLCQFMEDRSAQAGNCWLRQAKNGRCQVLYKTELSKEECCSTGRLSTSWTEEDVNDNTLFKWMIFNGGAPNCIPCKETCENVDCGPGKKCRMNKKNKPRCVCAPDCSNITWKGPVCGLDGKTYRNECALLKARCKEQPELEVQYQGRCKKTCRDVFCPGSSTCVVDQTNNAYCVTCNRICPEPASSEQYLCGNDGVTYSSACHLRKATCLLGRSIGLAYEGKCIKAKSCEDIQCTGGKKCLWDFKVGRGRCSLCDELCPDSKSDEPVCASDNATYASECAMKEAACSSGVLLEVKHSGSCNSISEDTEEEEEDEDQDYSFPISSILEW
Sequence of Fibroblast growth factor 2 (Homo sapiens) (P09038 whole entry, looked up): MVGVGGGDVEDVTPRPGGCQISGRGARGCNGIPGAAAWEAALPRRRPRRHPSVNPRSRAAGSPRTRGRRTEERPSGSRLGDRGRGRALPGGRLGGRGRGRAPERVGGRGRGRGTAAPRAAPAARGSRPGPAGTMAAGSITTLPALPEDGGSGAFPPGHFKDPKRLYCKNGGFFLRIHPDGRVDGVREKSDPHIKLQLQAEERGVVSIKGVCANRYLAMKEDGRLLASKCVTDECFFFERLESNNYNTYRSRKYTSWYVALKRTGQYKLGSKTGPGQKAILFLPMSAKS
Sequence of Luciferin 4-monooxygenase (Photinus pyralis) (P08659 whole entry, looked up): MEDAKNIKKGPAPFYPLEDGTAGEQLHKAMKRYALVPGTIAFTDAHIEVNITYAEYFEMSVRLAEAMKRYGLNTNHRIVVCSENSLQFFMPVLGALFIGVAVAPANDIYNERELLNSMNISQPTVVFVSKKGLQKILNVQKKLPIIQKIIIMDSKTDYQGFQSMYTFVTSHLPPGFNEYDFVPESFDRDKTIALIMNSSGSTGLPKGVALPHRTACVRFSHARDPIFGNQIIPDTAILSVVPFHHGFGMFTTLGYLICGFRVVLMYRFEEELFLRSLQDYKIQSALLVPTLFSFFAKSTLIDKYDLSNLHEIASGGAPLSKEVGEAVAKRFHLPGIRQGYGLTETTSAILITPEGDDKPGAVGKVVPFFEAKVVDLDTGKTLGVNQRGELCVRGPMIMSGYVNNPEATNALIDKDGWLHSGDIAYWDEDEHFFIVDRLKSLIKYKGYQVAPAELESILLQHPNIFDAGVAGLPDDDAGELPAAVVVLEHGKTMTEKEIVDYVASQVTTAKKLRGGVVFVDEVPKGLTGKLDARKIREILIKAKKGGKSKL
Sequence of Focal adhesion kinase 1 (Homo sapiens) (Q05397 whole entry, looked up): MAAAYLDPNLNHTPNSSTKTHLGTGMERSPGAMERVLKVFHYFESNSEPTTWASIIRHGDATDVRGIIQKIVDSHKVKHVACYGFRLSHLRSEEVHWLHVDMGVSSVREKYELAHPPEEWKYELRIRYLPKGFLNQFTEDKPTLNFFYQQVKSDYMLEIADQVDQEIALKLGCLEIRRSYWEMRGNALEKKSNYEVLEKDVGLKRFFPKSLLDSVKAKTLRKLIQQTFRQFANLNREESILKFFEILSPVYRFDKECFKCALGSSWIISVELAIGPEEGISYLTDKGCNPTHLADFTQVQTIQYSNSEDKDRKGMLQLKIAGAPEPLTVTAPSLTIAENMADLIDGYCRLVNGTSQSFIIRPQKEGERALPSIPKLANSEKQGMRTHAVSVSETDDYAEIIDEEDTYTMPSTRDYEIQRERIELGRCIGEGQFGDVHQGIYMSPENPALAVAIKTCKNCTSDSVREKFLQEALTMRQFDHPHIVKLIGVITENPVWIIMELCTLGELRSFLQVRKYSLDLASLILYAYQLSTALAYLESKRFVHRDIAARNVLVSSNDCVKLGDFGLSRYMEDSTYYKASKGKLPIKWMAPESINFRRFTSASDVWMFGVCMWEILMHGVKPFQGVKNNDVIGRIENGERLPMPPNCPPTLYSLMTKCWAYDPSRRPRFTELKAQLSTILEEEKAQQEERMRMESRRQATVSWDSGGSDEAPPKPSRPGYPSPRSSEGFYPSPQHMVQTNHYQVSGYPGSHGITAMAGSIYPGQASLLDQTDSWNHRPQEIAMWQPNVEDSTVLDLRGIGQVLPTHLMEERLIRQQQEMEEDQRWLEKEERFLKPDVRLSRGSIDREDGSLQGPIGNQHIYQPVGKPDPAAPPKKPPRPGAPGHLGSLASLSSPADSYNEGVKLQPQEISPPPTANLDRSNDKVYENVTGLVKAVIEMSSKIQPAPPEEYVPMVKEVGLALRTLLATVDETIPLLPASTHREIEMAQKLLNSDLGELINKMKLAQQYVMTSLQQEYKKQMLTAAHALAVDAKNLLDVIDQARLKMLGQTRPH
Sequence of Streptavidin (Streptomyces avidinii) (P22629 whole entry, looked up): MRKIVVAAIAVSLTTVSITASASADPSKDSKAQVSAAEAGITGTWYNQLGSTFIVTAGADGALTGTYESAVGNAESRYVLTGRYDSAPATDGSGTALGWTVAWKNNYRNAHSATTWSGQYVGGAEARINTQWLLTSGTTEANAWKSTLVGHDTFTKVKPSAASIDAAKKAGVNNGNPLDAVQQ

Take `CC(C)CON=C1C[C@@H](O)[C@@H](O)[C@@H]2[C@@H]3C(=O)N(C4CCCCC4)C(=O)[C@@H]3CC[C@@H]12`: the composite z-score is 0.889 in [1]; -0.586 in [2]; 0.955 in assay [3]; 0.476 in assay [4]; 0.0116 in assay [5]; -0.309 in [6]. Further, the composite z-score is 0.225 in [8]; 0.556 in assay [9]; -0.146 in assay [11]; 0.115 in assay [16]; -0.128 in assay [17]; -0.792 in assay [18]. Besides, the composite z-score in assay [19] was -0.0797; in [20], -0.318. For the same molecule, the z-score in [7] was -0.572; in [10], 0.0051 (inactive); in assay [12], -0.82 (inactive); in assay [13], -0.342 (inactive); in assay [14], 0.156 (inactive); in assay [15] it was 0.147 (inactive).
With `COC(=O)[C@@H]1CC[C@H](C)[C@@H](c2ccc(C)cc2)N1C(=O)c1ccc(C=NO[C@H](C)c2cn([C@@H]3COC[C@H]3O)nn2)cc1`, the composite z-score in [1] is -0.684; in [2] it was 1.13; in assay [3], 0.155; in [4], 0.677; in assay [5] it was 0.353; in assay [6] it was 0.502. Moreover, the composite z-score in [8] is 0.551; in assay [9], 0.145; in assay [11], 0.177; in assay [16] it was -0.243; in assay [17], 0.0001; in assay [18], 0.28. The composite z-score was 0.603 in assay [19] and 0.749 in assay [20]. The z-score in [7] is -0.662; in assay [10], 0.411 (inactive); in [12], -0.228 (inactive); in assay [13], 0.068 (inactive); in [14], 2.34 (inactive); in assay [15] it was -0.377 (inactive).
As for `O=C1[C@H]2[C@H]3[C@H](O)[C@H](O)CC(=NOC[C@@H](O)COCc4ccco4)[C@H]3CC[C@H]2C(=O)N1c1ccc(F)cc1F`, the composite z-score was -0.385 in assay [1]; 0.553 in assay [2]; -0.0614 in assay [3]; -1.6 in assay [4]; -0.868 in assay [5]; -1.01 in assay [6]. The composite z-score in assay [8] was -0.0889; in assay [9], 0.972; in assay [11] it was -0.459; in assay [16], -1.07; in assay [17], -0.103; in [18], 2.05. For the same molecule, the composite z-score came out at 1.84 in assay [19] and 0.717 in assay [20]. The z-score in assay [7] was 0.383; in assay [10] it was -0.243 (inactive); in [12] it was -2.57 (inactive); in [13], -1.34 (inactive); in [14] it was 0.699 (inactive); in assay [15], -0.455 (inactive).
For the molecule `CCOC(=O)[C@H](Cc1ccccc1)NC(=O)CCC1CC(OC(=O)NCCc2ccc(F)cc2)CC2(CCCC(COC(=O)NCCc3ccc(Cl)cc3)O2)O1` (stereo not given in full), the composite z-score in [1] amounted to 1.03; in assay [2] it was 1.09; in assay [3], 0.671; in assay [4], 0.832; in assay [5], 0.326; in assay [6] it was 0.996. In addition, the composite z-score was 0.583 in assay [8]; 0.105 in [9]; 0.108 in assay [11]; 0.391 in assay [16]; -0.0494 in [17]; 0.371 in assay [18]. In addition, the results for the composite z-score in assay [19] and in [20] were 0.837 and 0.726, respectively. Also, the z-score in [7] is 0.699; in assay [10], 0.361 (inactive); in assay [12], -0.0147 (inactive); in [13] it was -0.288 (inactive); in assay [14] it was -0.526 (inactive); in assay [15] it was 0.483 (inactive).
For `O=C1[C@H]2[C@H]3[C@H](O)[C@H](O)CC(=NOCc4ccccc4)[C@@H]3CC[C@H]2C(=O)N1C[C@@H]1CCCO1`, the composite z-score was -0.016 in assay [1]; -0.182 in assay [2]; 0.205 in assay [3]; 0.237 in assay [4]; -0.0829 in [5]; 0.0592 in assay [6]. Also, the composite z-score was -0.0955 in assay [8]; -0.396 in assay [9]; 0.0388 in assay [11]; 0.632 in [16]; -0.157 in assay [17]; 0.304 in assay [18]. Besides, the results for the composite z-score in [19] and in [20] were 0.198 and 0.317, respectively. The z-score in [7] is -0.485; in assay [10] it was 0.903 (inactive); in [12], 0.379 (inactive); in assay [13], -0.614 (inactive); in [14], -0.115 (inactive); in assay [15] it was 0.105 (inactive).

The values above are taken from PubChem BioAssay.
